A number with no mark means an inactive call. Active and inactive are the calls of the source. Rule as the data show it, unless noted: active = inhibition above about 25%; inactive = the rest.
Biological target: Nuclear receptor coactivator 1 (Homo sapiens) (UniProt Q15788)
Assay: NCOA1 GAL4-fusion reporter inhibition – cell-based, luminescence, quadruplicate, confirmation (AID 588820;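 active = mean inhibition above 46.68%, the untreated control wells mean plus 3 SD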;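 also: 0% = DMSO wells and 100% = gossypol 36 µM treated wells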)
Conditions: HEK293 GAL4-SRC1 luciferase reporter, at 3.6 µM, hits give high values

Sequence of Nuclear receptor coactivator 1 (Homo sapiens) (Q15788 whole entry, looked up, the tested form may be a part): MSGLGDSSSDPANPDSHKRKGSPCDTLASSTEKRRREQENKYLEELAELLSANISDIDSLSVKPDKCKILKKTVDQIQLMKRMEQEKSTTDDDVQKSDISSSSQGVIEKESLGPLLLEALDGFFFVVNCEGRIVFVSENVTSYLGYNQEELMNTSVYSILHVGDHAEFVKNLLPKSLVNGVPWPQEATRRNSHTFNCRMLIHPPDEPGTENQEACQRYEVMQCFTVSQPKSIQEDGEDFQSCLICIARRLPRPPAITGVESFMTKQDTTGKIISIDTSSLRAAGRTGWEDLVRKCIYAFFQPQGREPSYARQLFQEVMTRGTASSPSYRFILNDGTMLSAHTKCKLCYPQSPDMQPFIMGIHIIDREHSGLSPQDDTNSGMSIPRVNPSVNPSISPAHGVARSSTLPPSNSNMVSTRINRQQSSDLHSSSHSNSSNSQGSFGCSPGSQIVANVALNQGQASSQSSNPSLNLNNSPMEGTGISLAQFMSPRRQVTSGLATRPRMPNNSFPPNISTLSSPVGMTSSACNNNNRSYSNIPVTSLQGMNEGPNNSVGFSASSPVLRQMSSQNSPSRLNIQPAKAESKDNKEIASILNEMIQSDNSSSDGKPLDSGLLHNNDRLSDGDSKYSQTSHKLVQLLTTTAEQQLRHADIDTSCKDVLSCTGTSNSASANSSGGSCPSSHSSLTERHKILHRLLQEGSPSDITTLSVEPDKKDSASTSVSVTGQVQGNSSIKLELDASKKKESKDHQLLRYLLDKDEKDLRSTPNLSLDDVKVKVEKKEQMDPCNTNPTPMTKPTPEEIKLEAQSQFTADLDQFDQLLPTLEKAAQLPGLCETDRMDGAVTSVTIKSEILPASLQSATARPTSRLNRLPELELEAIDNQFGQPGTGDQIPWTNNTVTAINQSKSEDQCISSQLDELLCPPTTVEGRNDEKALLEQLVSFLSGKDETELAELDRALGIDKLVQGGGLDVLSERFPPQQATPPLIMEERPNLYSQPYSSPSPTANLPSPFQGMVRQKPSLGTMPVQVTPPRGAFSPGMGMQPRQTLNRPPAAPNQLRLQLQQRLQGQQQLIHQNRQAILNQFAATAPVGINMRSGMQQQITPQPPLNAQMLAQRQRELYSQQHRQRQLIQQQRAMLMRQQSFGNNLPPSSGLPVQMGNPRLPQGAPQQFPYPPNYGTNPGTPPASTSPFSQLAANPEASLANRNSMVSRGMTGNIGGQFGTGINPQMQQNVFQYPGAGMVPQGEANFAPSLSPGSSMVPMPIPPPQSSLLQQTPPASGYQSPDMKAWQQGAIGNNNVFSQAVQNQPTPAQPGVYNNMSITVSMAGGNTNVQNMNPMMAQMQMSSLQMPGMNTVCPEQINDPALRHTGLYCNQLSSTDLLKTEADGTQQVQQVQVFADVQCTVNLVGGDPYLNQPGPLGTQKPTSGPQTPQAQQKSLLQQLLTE

| Structure (SMILES) | inhibition [%] |
| --- | --- |
| Cn1ccnc1SCC(=O)NC1(C#N)CCCCC1 | -19.4 |
| CCN(CC)CCNC(=O)CCN1N=C(c2ccccc2)CCC1=O | -4.6 |
| COC(=O)c1cc(=O)n(Cc2ccco2)c(=Nc2ccc(F)c(Cl)c2)s1 | -12.1 |
| Cc1cccc(C)c1NC(=O)CN(C)CC(=O)Nc1ccc(F)c(Cl)c1 | 4.35 |
| O=C(Nc1nc(-c2ccccn2)cs1)c1cccc(-n2cnnn2)c1 | 17.6 |
| CCN(CC)c1ccc(C=Nc2cc(C)ccc2C)c(O)c1 | 3.4 |
| CCOc1ccc(NC(=O)CN(C)C(=O)C2CCN(c3ncnc4sc(C)c(C)c34)CC2)cc1OCC | 0.38 |
| O=C(NCc1ccccn1)c1ccc(OC2CCN(Cc3ccc(F)cc3F)CC2)cc1 | -0.3 |
| CCC1CCCCN1C(=O)CSc1nc(N)cc(=O)[nH]1 (stereo not drawn) | -15.7 |
| CCOC(=O)C1CCN(S(=O)(=O)c2ccc3c(c2)CC(C)N3C(=O)C2CC2)CC1 (stereo not drawn) | -22.1 |
| OC[C@@H]1CN(Cc2ccc(-c3ccccc3)cc2)C[C@H](n2cnc3c(NCc4ccncc4)ncnc32)O1 | 10.1 |
| O=C(NCCc1ccc(F)cc1)C(=O)NCC1CCCN1S(=O)(=O)c1ccccc1 (stereo not drawn) | -36.4 |
| COC(C(=O)Nc1ccc(S(=O)(=O)Nc2ccc(C)c(C)c2)cc1)c1ccccc1 (stereo not drawn) | -8.72 |
| O=C(N/N=C/c1coc2ccc(Cl)cc2c1=O)c1ccc(O)cc1 | 18.6 |
| COc1cccc(C(c2c(NC(=O)c3ccco3)sc(C)c2C)N2CCOCC2)c1 (stereo not drawn) | -6.24 |
| COc1ccccc1-c1cccc(-c2nc(C(=O)N3CCCCC3)cc3c2[C@H](CCO)N(S(=O)C(C)(C)C)C3)c1 (stereo partly drawn) | -56.9 |
| COc1ccc(Cl)cc1NC(=O)Nc1ccccc1C(N)=O | 9.1 |
| Cc1cc(NC(=O)CN2CCN(S(=O)(=O)c3ccc4ccccc4c3)CC2)no1 | -3.08 |
| Cc1ccc(C2/C(=C(\O)c3ccc4c(c3)OCCO4)C(=O)C(=O)N2Cc2cccnc2)cc1 (stereo not drawn) | -15.5 |
| CN1OC[C@@H]2CN(C(=S)NCCc3ccccc3)[C@H](c3ccc(-n4ccnc4)cc3)C[C@@H]21 | -1.96 |

| Structure (SMILES) | inhibition [%] |
| --- | --- |
| COc1ccc(CNC(=O)c2ccc(N3CCC4(CC3)CC(c3ccc(Cl)cc3)=NO4)c([N+](=O)[O-])c2)cc1 | 6.27 |
| O=C(CCCn1c(=S)[nH]c2ccsc2c1=O)Nc1ccc2c(c1)OCCO2 | -1.89 |
| N#Cc1cc2ccncc2c2ccccc12 | 30.8 |
| COc1cc(-c2cnc3c(NC(C)=O)cc(-c4ccc(N5CCN(C)CC5)cc4)cn23)cc(OC)c1OC | -17.8 |
| COc1ccc(NC(=O)/C(C#N)=C\c2cc(C)n(-c3ccc4c(c3)OCO4)c2C)cc1 | -34.8 |
| CC(=O)N1CCc2c(sc(NC(=O)C3CCCN3S(=O)(=O)c3cccs3)c2C(N)=O)C1 (stereo not drawn) | 4.87 |
| C=C1C(=O)O[C@@H]2[C@H]1CC[C@H](C)[C@]1(O)CCC(=O)[C@@]21C | -18 |
| CC(C)C[C@H](NC(=O)c1nc[nH]c1C(=O)N1CCN(C(=O)OC(C)(C)C)CC1)C(=O)OC(C)(C)C | 21.8 |
| CN1CCN(c2nc(-c3cccs3)nc3ccccc23)CC1 | 14.3 |
| O=C(c1nnsc1S(=O)c1ccc(Cl)cc1)N1CCOCC1 (stereo not drawn) | -24.9 |
| CN1CCN(c2ccc(Cl)cc2NC(=O)CC2OC(=O)c3ccccc32)CC1 (stereo not drawn) | -37.2 |
| Cc1cc(OCC(O)CN2CCc3ccccc3C2)cc(C(C)C)c1 (stereo not drawn) | -16.6 |
| Cc1csc(-c2cc(C(=O)NCc3cc(C(F)(F)F)cc(C(F)(F)F)c3)n[nH]2)c1 | 20.5 |
| CC(=O)NCCOc1nc(N(C)C)nc(N(C)C)n1 | -4.35 |
| COC(=O)c1cc2ccccn2c2c(C(=O)OC)c(C(=O)OC)cc1-2 | -58.3 |
| Cc1nnc(N2CCN(Cc3ccccc3)CC2)[nH]c1=O | -4.97 |
| c1ccc2c(c1)CCN(c1nc3cc4c(cc3s1)OCCO4)C2 | -22.2 |
| CC(NC(=O)CSc1nc2ccccc2n1C)c1ccccc1 (stereo not drawn) | 0.06 |
| Cc1oc(C(C)(C)C)cc1C(=O)N1CCN(c2ccc(C(F)(F)F)cn2)CC1 | 0.89 |

System: not listed separately
Assay: repression of VP16-driven luciferase reporter – cell-based, luminescence, high throughput, counter-screen for SRC1 inhibitor project (AID 588824)
Conditions: cell-based VP16 transactivation luciferase luminescence; at 3.6 µM; hits give high values

| Structure (SMILES) | inhibition |
| --- | --- |
| Cn1ccnc1SCC(=O)NC1(C#N)CCCCC1 | -3.8% |
| CCN(CC)CCNC(=O)CCN1N=C(c2ccccc2)CCC1=O | -9.8% |
| COC(=O)c1cc(=O)n(Cc2ccco2)c(=Nc2ccc(F)c(Cl)c2)s1 | 18.7% |
| Cc1cccc(C)c1NC(=O)CN(C)CC(=O)Nc1ccc(F)c(Cl)c1 | 11.2% |
| O=C(Nc1nc(-c2ccccn2)cs1)c1cccc(-n2cnnn2)c1 | 7.13% |
| CCN(CC)c1ccc(C=Nc2cc(C)ccc2C)c(O)c1 | -6.63% |
| CCOc1ccc(NC(=O)CN(C)C(=O)C2CCN(c3ncnc4sc(C)c(C)c34)CC2)cc1OCC | 3.14% |
| O=C(NCc1ccccn1)c1ccc(OC2CCN(Cc3ccc(F)cc3F)CC2)cc1 | 3.5% |
| CCC1CCCCN1C(=O)CSc1nc(N)cc(=O)[nH]1 (stereo not drawn) | -3.43% |
| CCOC(=O)C1CCN(S(=O)(=O)c2ccc3c(c2)CC(C)N3C(=O)C2CC2)CC1 (stereo not drawn) | 3.71% |
| OC[C@@H]1CN(Cc2ccc(-c3ccccc3)cc2)C[C@H](n2cnc3c(NCc4ccncc4)ncnc32)O1 | 28.9% (active) |
| O=C(NCCc1ccc(F)cc1)C(=O)NCC1CCCN1S(=O)(=O)c1ccccc1 (stereo not drawn) | -2.18% |
| COC(C(=O)Nc1ccc(S(=O)(=O)Nc2ccc(C)c(C)c2)cc1)c1ccccc1 (stereo not drawn) | -12.5% |
| O=C(N/N=C/c1coc2ccc(Cl)cc2c1=O)c1ccc(O)cc1 | 17.8% |
| COc1cccc(C(c2c(NC(=O)c3ccco3)sc(C)c2C)N2CCOCC2)c1 (stereo not drawn) | -1.54% |
| COc1ccccc1-c1cccc(-c2nc(C(=O)N3CCCCC3)cc3c2[C@H](CCO)N(S(=O)C(C)(C)C)C3)c1 (stereo partly drawn) | -21.5% |
| COc1ccc(Cl)cc1NC(=O)Nc1ccccc1C(N)=O | 17.7% |
| Cc1cc(NC(=O)CN2CCN(S(=O)(=O)c3ccc4ccccc4c3)CC2)no1 | -1.04% |
| Cc1ccc(C2/C(=C(\O)c3ccc4c(c3)OCCO4)C(=O)C(=O)N2Cc2cccnc2)cc1 (stereo not drawn) | -9.56% |
| CN1OC[C@@H]2CN(C(=S)NCCc3ccccc3)[C@H](c3ccc(-n4ccnc4)cc3)C[C@@H]21 | -0.23% |

| Structure (SMILES) | inhibition |
| --- | --- |
| COc1ccc(CNC(=O)c2ccc(N3CCC4(CC3)CC(c3ccc(Cl)cc3)=NO4)c([N+](=O)[O-])c2)cc1 | 28.2% (active) |
| O=C(CCCn1c(=S)[nH]c2ccsc2c1=O)Nc1ccc2c(c1)OCCO2 | -10.8% |
| N#Cc1cc2ccncc2c2ccccc12 | 16.7% |
| COc1cc(-c2cnc3c(NC(C)=O)cc(-c4ccc(N5CCN(C)CC5)cc4)cn23)cc(OC)c1OC | -18.2% |
| COc1ccc(NC(=O)/C(C#N)=C\c2cc(C)n(-c3ccc4c(c3)OCO4)c2C)cc1 | 30.7% (active) |
| CC(=O)N1CCc2c(sc(NC(=O)C3CCCN3S(=O)(=O)c3cccs3)c2C(N)=O)C1 (stereo not drawn) | -1.35% |
| C=C1C(=O)O[C@@H]2[C@H]1CC[C@H](C)[C@]1(O)CCC(=O)[C@@]21C | 11.1% |
| CC(C)C[C@H](NC(=O)c1nc[nH]c1C(=O)N1CCN(C(=O)OC(C)(C)C)CC1)C(=O)OC(C)(C)C | 78.9% (active) |
| CN1CCN(c2nc(-c3cccs3)nc3ccccc23)CC1 | 10% |
| O=C(c1nnsc1S(=O)c1ccc(Cl)cc1)N1CCOCC1 (stereo not drawn) | -6.26% |
| CN1CCN(c2ccc(Cl)cc2NC(=O)CC2OC(=O)c3ccccc32)CC1 (stereo not drawn) | -6.69% |
| Cc1cc(OCC(O)CN2CCc3ccccc3C2)cc(C(C)C)c1 (stereo not drawn) | -6.97% |
| Cc1csc(-c2cc(C(=O)NCc3cc(C(F)(F)F)cc(C(F)(F)F)c3)n[nH]2)c1 | 47.2% (active) |
| CC(=O)NCCOc1nc(N(C)C)nc(N(C)C)n1 | 0% |
| COC(=O)c1cc2ccccn2c2c(C(=O)OC)c(C(=O)OC)cc1-2 | -27.2% |
| Cc1nnc(N2CCN(Cc3ccccc3)CC2)[nH]c1=O | -7.63% |
| c1ccc2c(c1)CCN(c1nc3cc4c(cc3s1)OCCO4)C2 | 2.93% |
| CC(NC(=O)CSc1nc2ccccc2n1C)c1ccccc1 (stereo not drawn) | -11.7% |
| Cc1oc(C(C)(C)C)cc1C(=O)N1CCN(c2ccc(C(F)(F)F)cn2)CC1 | 15.2% |

From PubChem BioAssay
